High-throughput results as filed in PubChem.
AHR activator – human AHR activation | P35869 | AID 2796 | 2.5% of 320,000 active | activation, % at 5 µM | AHR-responsive luciferase reporter cells, luminescence; in the data active means activation above about 47%;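 further: 0% = vehicle wells and 100% = reference agonist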
Target sequence (P35869 whole entry, looked up): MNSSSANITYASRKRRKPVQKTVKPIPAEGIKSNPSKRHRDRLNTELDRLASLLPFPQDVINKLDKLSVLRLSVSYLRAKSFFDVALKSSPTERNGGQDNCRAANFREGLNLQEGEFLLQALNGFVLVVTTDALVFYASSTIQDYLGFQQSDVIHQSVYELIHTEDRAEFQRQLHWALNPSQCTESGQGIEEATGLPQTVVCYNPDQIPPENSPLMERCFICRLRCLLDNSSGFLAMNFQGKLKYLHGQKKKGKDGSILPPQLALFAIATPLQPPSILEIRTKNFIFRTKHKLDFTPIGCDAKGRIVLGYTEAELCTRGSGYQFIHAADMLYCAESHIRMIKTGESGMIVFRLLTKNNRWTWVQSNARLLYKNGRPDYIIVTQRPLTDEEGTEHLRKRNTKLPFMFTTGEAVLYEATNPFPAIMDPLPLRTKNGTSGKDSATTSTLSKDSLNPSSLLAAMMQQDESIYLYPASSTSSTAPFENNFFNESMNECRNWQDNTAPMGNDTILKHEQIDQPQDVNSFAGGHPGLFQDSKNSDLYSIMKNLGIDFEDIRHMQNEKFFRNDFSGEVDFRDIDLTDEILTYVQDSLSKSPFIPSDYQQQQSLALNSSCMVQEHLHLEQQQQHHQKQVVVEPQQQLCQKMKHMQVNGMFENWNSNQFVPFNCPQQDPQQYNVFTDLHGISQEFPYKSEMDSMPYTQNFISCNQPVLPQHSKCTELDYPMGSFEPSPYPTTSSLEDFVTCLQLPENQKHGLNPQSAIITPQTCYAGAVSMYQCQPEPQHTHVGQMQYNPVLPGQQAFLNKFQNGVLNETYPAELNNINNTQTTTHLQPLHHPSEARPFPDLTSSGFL
SENP8 block-1 – blocks the human protease SENP8. Q96LD8. purified SENP8, Z-RLRGG-aminoluciferin cleavage, luminescence. inhibition, % at 10 µM. 1.2% of 330,000 active. AID 2540; in the data active means inhibition above about 50%
EBI2 antag – blocks human EBI2 receptor beta-arrestin signaling; EBI2 beta-arrestin recruitment, luminescence, 7a,25-OHC stimulated; inhibition, % at 5 µM; 0.81% of 360,000 active; in the data active means inhibition above about 38%;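 further: enzyme fragment complementation signal reports receptor beta-arrestin coupling in cells; 0% = agonist plus DMSO wells and 100% = wells without agonist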
SENP6 block – SENP6 protease inhibition. AID 2599. 1.8% of 330,000 active. Recombinant SENP6 catalytic domain, aminoluciferin luminescence. inhibition, % at 10 µM. Q9GZR1;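 active means inhibition above about 50% at the single tested dose, limit read from the data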;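 further: plate controls were DMSO wells with enzyme for no effect and DMSO wells lacking enzyme for full effect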
SENP7 inh – SENP7 protease inhibition | recombinant SENP7, Z-RLRGG-aminoluciferin luminescence, 40 min | Q9BQF6 | inhibition, % at 5 µM | 1.5% of 330,000 active | AID 434973;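 active means inhibition above about 50% at the single test dose, limit read from the data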;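 further: plate controls were DMSO with enzyme for no effect and no enzyme buffer wells for full effect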
SENP8 block-2 – SENP8 (human) protease inhibition | inhibition, % at 20 µM | recombinant SENP8, Nedd8 substrate fluorescence | AID 602440 | Q96LD8 | 0.64% of 360,000 active; in the data active means inhibition mostly above about 40%, no sharp cut-off; inactive means mostly below about 27%
* marks the source's active call; other numbers are inactive results; i = inactive; x = no result given. Hits are enriched below; roughly 5% of the tested compounds scored in any of these assays.

SMILES | AHR activator | SENP8 block-1 | EBI2 antag | SENP6 block | SENP7 inh | SENP8 block-2
COc1ccc(C(NC(=O)C2CCN(Cc3ccc(Oc4ccccc4)cc3)CC2)c2ccccc2C)cn1 (stereo unspecified) | x | x | 9 | x | x | 26
CCc1ccccc1NC(=O)Nc1cccs1 | 50* | -12 | -5 | -11 | -10 | 0
C=CCN1C(=O)C2C3CC(=O)C(c4ccccc43)C2C1=O (stereo unspecified) | 0 | 0 | 4 | 0 | 0 | 4
C#CCNC(=O)C1=C[C@@H](C2CCCCC2)C[C@@H](OCc2ccc(CO)cc2)O1 | 48* | -9 | 1 | -20 | 6 | 6
Cc1cc(/C=C(/C#N)c2nc3ccccc3[nH]2)c(C)n1-c1cc(C(=O)O)cc(C(=O)O)c1 | x | -1 | 3 | 2 | 4 | -235
COC(=O)c1ccccc1NC1=C/C(=N\S(=O)(=O)c2ccc(C(=O)O)cc2)c2ccccc2C1=O | 62* | 90* | -2 | 73* | 24 | -20
CSc1ccc(NC(=O)C2(C)CCN2C(=O)c2cc(C)n(C)n2)cc1 (stereo unspecified) | x | x | 0 | x | x | 11
S=c1[nH]c(-c2ccccc2)cn1/N=C/c1cccc2ccccc12 | 99* | -9 | 6 | -31 | -6 | -50
COc1ccc(CCN2C(=O)CS/C2=N\NC(=O)c2cccs2)cc1OC | 69* | 6 | 0 | -14 | 4 | 16
CCOc1ccccc1NC(=O)c1ccc2ccccc2c1 | 67* | -14 | -5 | 7 | -10 | 15
CCOC(=O)C1CCC/C1=N\NC(=O)CN(c1cc(OC)ccc1OC)S(=O)(=O)c1ccccc1 (stereo unspecified) | 0 | 1 | 10 | -11 | 2 | 6
Cc1nc2c(-c3ccc(F)cc3)c(C)nn2c(C)c1CCC(=O)Nc1ccccc1 | 0 | 3 | 7 | 61* | 6 | -20
COc1ccc(-c2oc3cccnc3c2/C=C/c2ccc(OC)c(OC)c2)cc1 | 47* | -9 | 1 | 15 | 1 | i
CN=c1sc(C(=O)Nc2ccccc2)c(C)n1C | 72* | -2 | -3 | 0 | 8 | -6
COc1ccc(C2Nc3cc(OC)ccc3-n3cccc32)cc1 (stereo unspecified) | 60* | 7 | 16 | -30 | 5 | -449
CC1CCCC(NC(=O)CCNC(=O)c2ccccc2Cl)C1C (stereo unspecified) | -1 | 1 | -2 | -4 | 7 | 14
CCn1c(/C=C/c2c(C)[nH]c3ccccc23)nc2ccccc2c1=O | 65* | -6 | -21 | 5 | 5 | -112
OCC(CBr)(CBr)CBr | 1 | 8 | 0 | -13 | 4 | 2
O=C(NCCc1ccccc1Cl)c1cc(COc2ccc(F)cc2F)on1 | -4 | 1 | 57* | 3 | -6 | -2
COc1ccccc1/C=C1\SC(=S)N(CCC(=O)N2CCCCC2CCO)C1=O (stereo unspecified) | 5 | 0 | 10 | 2 | -5 | 51*
C#Cc1cccc(NC(=O)c2ccc(Cl)cc2Cl)c1 | 18 | 62* | -3 | 73* | 74* | 11
O=C(N/N=C/C(Cl)=C/c1ccccc1)c1ccncc1 | 4 | -2 | -6 | 4 | -1 | -5
COc1ccc(-c2cc(C(=O)NCC3CCCO3)c3cc(C(C)C)ccc3n2)cc1 (stereo unspecified) | 6 | -2 | 13 | -13 | 9 | -384
CC(=O)c1ccc(N2CCN(C(=O)COc3ccc4ccccc4c3)CC2)cc1 | x | x | 8 | x | x | 7
Cc1[nH]c2ccccc2c1-c1csc(NC(=O)CSCCO)n1 | 50* | -9 | -3 | 12 | -3 | 6
SMILES | AHR activator | SENP8 block-1 | EBI2 antag | SENP6 block | SENP7 inh | SENP8 block-2
CS(=O)(=O)N1CCN(c2ccccc2NC(=O)c2ccc(Cl)cc2)CC1 | 79* | -7 | 5 | -3 | 0 | 30
c1cncc(-c2nc(NCc3ccc4c(c3)OCO4)c3ccccc3n2)c1 | 64* | -10 | 2 | -18 | -2 | -32
CCCOc1ccccc1NC(=O)c1ccc([N+](=O)[O-])cc1 | 64* | -6 | -5 | -34 | -14 | 18
Oc1oc(-c2ccccc2)nc1C=NCc1ccncc1 | 70* | -5 | -3 | -23 | -6 | 16
COc1ccc(OCCC(=O)Nc2nccs2)cc1 | 0 | 4 | -19 | -15 | 10 | 3
CC(C)CC(=O)N1CCN(c2ccc([N+](=O)[O-])c(NCc3ccccc3)c2)CC1 | 48* | -4 | 18 | -12 | 3 | 54*
CCCN(CCC)C(=O)Cn1c2ccccc2c2nc(=O)cc(C)n21 | 51* | 2 | 23 | 4 | -5 | -38
CCCCNc1nc(Nc2ccc(C)c(Cl)c2)c2cnn(C)c2n1 | 79* | -16 | 19 | 11 | 1 | -107
COC(=O)c1ccccc1NC(=O)COC(=O)c1ccccc1N=Nc1ccc(N(C)C)cc1 | 2 | 0 | 27 | -7 | 3 | 42*
Cc1ccc2c(c1)c(C1=c3ccccc3=NC1=O)c(O)n2C | 66* | -6 | 6 | 0 | 15 | 2
O=[N+]([O-])c1cccc(-c2csc(Nc3ccccc3)n2)c1 | 48* | 3 | 18 | 20 | 0 | 14
Cc1ccc(-c2nc(-c3cccnc3)no2)c(C)c1 | 47 | 24 | -8 | -10 | 46 | 30
O=C(COc1ccccc1)Nc1c2c(nn1-c1ccccc1)CS(=O)C2 (stereo unspecified) | 56* | 2 | -8 | -7 | -1 | 5
CCN(CCCCCN(C)C)Cc1cc2ccccc2o1 | -2 | -8 | -11 | -11 | -11 | 8
CCCn1nnc(NC(=O)c2ccccc2Cl)n1 | 1 | 5 | 1 | -14 | -3 | 9
Cc1ccc(C)c(OCCn2ccnc2)c1 | 20 | -4 | -4 | -28 | -8 | 7
Cc1ccc(NC(=O)OCC(F)(F)C(F)F)cc1NC(=O)OCC(F)(F)C(F)F | 55* | 8 | -12 | 5 | 3 | 11
O=C(CSc1ccccn1)C12CC3CC(CC(C3)C1)C2 | -2 | 2 | 10 | -5 | 3 | 12
CCC(=O)Nc1nc2ccc(S(C)(=O)=O)cc2s1 | 9 | 3 | -12 | -16 | -6 | 13
Cc1nc(-c2ccccc2)sc1-c1nc(-c2ccncc2)ncc1S(=O)(=O)c1ccccc1 | 54* | -9 | 39 | 5 | 0 | -85
COc1ccc(-n2c(C)cc(SC)c(C(C)=O)c2=S)cc1 | 1 | 3 | -5 | 0 | 6 | 15
Cn1c(CNC(=O)c2ccccc2F)nnc1SCCOc1ccccc1 | 0 | -7 | -5 | -2 | -6 | 8
Cc1cccc(N2CCN(c3ccc(N4C(=O)CCCC4=O)cc3[N+](=O)[O-])CC2C)c1 (stereo unspecified) | 70* | -9 | 5 | -14 | -6 | 18
COc1ccc(CCNc2oc(-c3ccc(C)cc3)nc2C#N)cc1OC | 69* | -11 | 0 | -13 | 8 | -458
